Laboratory results taken from PubChem BioAssay (NCATS).
Results filed as inconclusive are left out. A number with no mark means an inactive call. Activity calls are given as the source filed them. Calls come from the whole dose curve; as a rule, active = well fitted inhibition curve with a large enough effect; inconclusive = small, poorly fitted or top-dose-only effect; inactive = no such curve, though single readings can be large or run the other way.

assay: BET inhibitor-based combinations targeting novel dependencies in MECOM-rearranged (r) AML: MV-4-11 cell line (AID 2202233); conditions: MV-4-11 AML viability, CellTiter-Glo luminescence, 48 h; series mostly up to 46 µM; viability, % of control: at the top concentration; note: nearly all actives have a fitted effect of over 45% in size;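 for viability, % of control: plate controls were DMSO for no effect and blank wells for full effect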
Summary of the method: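 Seeding density was 500 cells/well, and drug exposure lasted 48 hr under standard culture conditions. Read-out used CellTiter-Glo reagent with a 15 min room-temperature incubation before luminescence measurement; AUC and Z-AUC summarize the normalized responses.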
Potency is the fitted concentration of half-maximal effect.

| Compound | Potency | viability, % of control |
| --- | --- | --- |
| O=C(Nc1ccncc1)C(=O)c1cn(Cc2ccc(Cl)cc2)c2ccccc12 | 0.296 µM (active) |  |
| COC(=O)[C@@]12OC[C@]34[C@H]([C@@H](O)[C@@H]1O)[C@@]1(C)CC(=O)C(O)=C(C)[C@@H]1C[C@H]3OC(=O)[C@H](OC(=O)/C=C(\C)C(C)C)[C@@H]24 | 0.003 µM (active) |  |
| N#CC(O[C@@H]1O[C@H](CO[C@@H]2O[C@H](CO)[C@@H](O)[C@H](O)[C@H]2O)[C@@H](O)[C@H](O)[C@H]1O)c1ccccc1 (stereo not given in full) |  | 67.3% |
| C[C@H]1[C@H](O)[C@@H](C)/C=C/C=C/CC/C=C/C=C/C=C/C=C/[C@H](O[C@@H]2O[C@H](C)[C@@H](O)[C@H](N)[C@@H]2O)C[C@@H]2O[C@](O)(C[C@@H](O)[C@H](O)CC[C@@H](O)C[C@@H](O)C[C@@H](O)CC(=O)O[C@H]1C)C[C@H](O)[C@H]2C(=O)O |  | 79.4% |
| C=C(C)[C@@H]1CCC(C)=C[C@H]1c1c(O)cc(CCCCC)cc1O | 18.6 µM (active) |  |
| COc1cc(C)[nH]c(=O)c1CNC(=O)c1c(C)n([C@H](C)C2CCN(CC(F)(F)F)CC2)c2ccccc12 |  | 93.1% |
| Cc1c(N)nc([C@H](CC(N)=O)NC[C@@H](N)C(N)=O)nc1C(=O)N[C@H](C(=O)N[C@@H](C)[C@H](O)[C@@H](C)C(=O)N[C@@H](C(=O)NCCc1nc(-c2nc(C(=O)NCCC[S+](C)C)cs2)cs1)[C@@H](C)O)C(O[C@H]1O[C@H](CO)[C@H](O)[C@@H](O)[C@H]1O[C@H]1O[C@H](CO)[C@@H](O)[C@H](OC(N)=O)[C@@H]1O)c1cnc[nH]1 (stereo not given in full) | 4.56 µM (active) |  |
| CC(C)C[C@H](CN)CC(=O)O |  | 133% |
| C/C=C(\C)C(=O)N[C@@H](c1ccccc1)[C@@H](O)C(=O)O[C@H]1C[C@@]2(O)[C@@H](OC(=O)c3ccccc3)[C@@H]3[C@]4(OC(C)=O)CO[C@@H]4C[C@H](O)[C@@]3(C)C(=O)[C@H](OC(C)=O)C(=C1C)C2(C)C | 0.0263 µM (active) |  |
| COC12C(COC(N)=O)C3=C(C(=O)C(C)=C(N)C3=O)N1CC1C2N1C (stereo not given) |  | 113% |
| C[C@@H]1O[C@@H](O[C@@H]2C=C3CC[C@@H]4[C@H](CC[C@]5(C)[C@@H](c6ccc(=O)oc6)CC[C@]45O)[C@@]3(C)CC2)[C@H](O)[C@H](O)[C@H]1O | 0.0295 µM (active) |  |
| C[C@@]12OC(=O)[C@]1([C@@H](O)[C@@H]1C=CCCC1)NC(=O)[C@@H]2CCCl | 0.0235 µM (active) |  |
| CO[C@H]1CCC(O[C@H]2C[C@H]([C@]3(C)CC[C@]4(C[C@H](O)[C@@H](C)[C@@H]([C@@H](C)/C=C(\C)C(=O)[C@H](C)C[C@H](C)C(=O)O)O4)O3)O[C@]3(O[C@@H]([C@H]4O[C@@](O)(CO)[C@H](C)C[C@@H]4C)C[C@@H]3C)[C@@H]2C)O[C@@H]1C (stereo not given in full) | 0.372 µM (active) |  |
| CC(C)[C@H]1C(=O)N[C@H](CO)Cc2c[nH]c3cccc(c23)N1C | 1.15 µM (active) |  |
| COc1cc([C@@H]2c3cc4c(cc3[C@@H](O)C3COC(=O)C32)OCO4)cc(OC)c1O (stereo not given in full) | 0.372 µM (active) |  |
| O=C(NCCCNc1nc(Nc2ccc(N3CCOCC3)cc2)ncc1C1CC1)C1CCC1 | 0.372 µM (active) |  |
| CC(C)CC(N(C)C)C1(c2ccc(Cl)cc2)CCC1 (stereo not given) |  | 93.2% |
| COC(=O)[C@]12CCC(C)(C)C[C@H]1[C@H]1C(=O)C=C3[C@@]4(C)C=C(C#N)C(=O)C(C)(C)[C@@H]4CC[C@@]3(C)[C@]1(C)CC2 | 0.417 µM (active) |  |
| O=P1(NCCCl)OCCCN1CCCl (stereo not given) |  | 120% |
| Cc1[nH]ncc1-c1cc2nc([C@@H]3CC4CCN3CC4)[nH]c(=O)c2s1 | 3.32 µM (active) |  |
